45 compounds from PMC4336329 (PLoS ONE, 2015) can be followed below.

Structures are written as SMILES. Hit rate of the full screen: of about 310,000 compounds, about 14,000 (4.5%) showed an effect of 50% or more. The effect is printed as a negative number. This is one part of a sample in which strong results are shown more often than they occur.
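Note: peak tail current of the secondary pulse compared with the same well before compound.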

human ether-à-go-go-related gene (hERG) potassium channel, sequence (Q12809 whole entry, looked up): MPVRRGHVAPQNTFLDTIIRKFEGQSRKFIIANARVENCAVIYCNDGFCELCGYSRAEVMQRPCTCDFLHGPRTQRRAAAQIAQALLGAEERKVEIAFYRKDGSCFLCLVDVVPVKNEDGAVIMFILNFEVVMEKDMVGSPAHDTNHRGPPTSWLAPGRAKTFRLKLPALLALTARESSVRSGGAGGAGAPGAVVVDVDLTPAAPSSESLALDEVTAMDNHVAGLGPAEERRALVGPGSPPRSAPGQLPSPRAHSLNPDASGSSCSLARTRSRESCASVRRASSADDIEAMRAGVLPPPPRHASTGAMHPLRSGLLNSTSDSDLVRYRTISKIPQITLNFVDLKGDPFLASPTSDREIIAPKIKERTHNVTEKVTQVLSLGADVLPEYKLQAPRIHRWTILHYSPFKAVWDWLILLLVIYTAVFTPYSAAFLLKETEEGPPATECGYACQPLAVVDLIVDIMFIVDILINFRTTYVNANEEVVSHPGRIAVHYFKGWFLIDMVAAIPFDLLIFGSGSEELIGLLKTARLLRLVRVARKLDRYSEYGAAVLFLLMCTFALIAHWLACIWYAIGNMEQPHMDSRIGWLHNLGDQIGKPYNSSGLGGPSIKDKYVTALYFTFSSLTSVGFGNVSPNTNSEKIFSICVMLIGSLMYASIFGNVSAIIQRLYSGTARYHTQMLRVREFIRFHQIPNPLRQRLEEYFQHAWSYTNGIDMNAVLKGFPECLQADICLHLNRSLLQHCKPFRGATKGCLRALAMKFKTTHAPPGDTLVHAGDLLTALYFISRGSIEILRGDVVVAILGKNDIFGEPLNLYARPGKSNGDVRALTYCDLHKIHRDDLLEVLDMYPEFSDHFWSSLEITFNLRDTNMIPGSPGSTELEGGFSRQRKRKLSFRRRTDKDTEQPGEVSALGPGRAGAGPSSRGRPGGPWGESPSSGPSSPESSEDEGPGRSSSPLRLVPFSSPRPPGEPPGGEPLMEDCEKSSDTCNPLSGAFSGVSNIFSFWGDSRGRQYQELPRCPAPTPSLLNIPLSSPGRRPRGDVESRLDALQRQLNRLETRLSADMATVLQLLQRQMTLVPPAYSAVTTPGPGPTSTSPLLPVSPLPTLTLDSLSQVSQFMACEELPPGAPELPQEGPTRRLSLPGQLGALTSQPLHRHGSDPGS

This test has as its target human ether-à-go-go-related gene (hERG) potassium channel (human, UniProt Q12809). The test is described as follows: primary screen, population patch clamp on CHO cells stably expressing hERG; higher = less effect of the substance.
Regarding `COc1ccc(Cl)cc1N(CC(=O)Nc1ccc2c(c1)OCO2)S(C)(=O)=O`, the “hERG current change (%, negative = inhibition) at 10uM” value stood at -24%.

As to `O=C(Nc1ccc(C(=O)N2CCOCC2)cc1)c1cccs1`, the “hERG current change (%, negative = inhibition) at 10uM” value was 19.7%. The same measure for `COc1ccc(Nc2cc(C)nc3nc(C)nn23)cc1Cl`: -55.5%; for `Cc1c(-c2cccc(Cl)c2)nc2ccccc2c1C(=O)NC1CC1`: -60.6%; for `O=C(COC(=O)c1ccccc1C(=O)c1ccc(Cl)cc1)NCCc1ccccc1`: -18.7%. The same measure for `CCCC(C)C1(CC)C(=O)NC(=Nc2ccc(F)cc2)NC1=O` (stereo not drawn): 17.5%. As for `O=c1oc2cccnc2n1CCS(=O)(=O)c1ccc(F)cc1`, the figure is 9.29%; as for `COC(=O)c1c(NC(=O)C2CCCO2)sc2c1CCC2` (stereo not drawn), -3.4%.

Take `NC(=S)N1CCCc2ccccc21`: the “hERG current change (%, negative = inhibition) at 10uM” value is given as -3.03%.

As for `CC1CCN(CC(=O)Nc2ccccc2Sc2ccccc2)CC1`, the “hERG current change (%, negative = inhibition) at 10uM” value is listed as -5.71%.

Turning to `CC1CN(c2nc3ccccc3cc2-c2ccccc2)CC(C)O1` (stereo not drawn), the “hERG current change (%, negative = inhibition) at 10uM” value is -1.86%. As for `Cc1ccc(/C=C/C(=O)Nc2nnc(SCc3ccc(C#N)cc3)s2)o1`, the figure is -11%; as for `COc1cccc(NC(=O)CN(C)C(=O)CC(NC(=O)c2ccccc2Cl)c2ccccc2)c1` (stereo not drawn), -49.7%. The same measure for `CCN(CC)CCOc1nnc(-c2ccc(OC)cc2)c2ccccc12`: -65%; for `Fc1ccc(CN2CCN(C(c3ccccc3)c3ccccc3)CC2)cc1.O=C(O)C(=O)O`: 15%. With `COc1ccc(C(=O)OCC(=O)N(C)C2CCS(=O)(=O)C2)cc1S(=O)(=O)N(C)Cc1ccccc1` (stereo not drawn), the “hERG current change (%, negative = inhibition) at 10uM” value is given as -15.7%. For the compound `O=c1cc(O)c(-c2cccc(C(F)(F)F)c2)c(Cl)[nH]1`, the “hERG current change (%, negative = inhibition) at 10uM” value was 22.5%. Consider `O=C(Cn1c(=O)cnc2ccccc21)Nc1cccc(S(=O)(=O)N2CCCCC2)c1`, for which the “hERG current change (%, negative = inhibition) at 10uM” value is -50.3%. As for `CC(=O)Nc1ccc2c(c1)nc(CCN1CCOCC1)n2C`, the figure is 10.4%; as for `COc1ccc(N2CCN(c3nc4ccccc4nc3NS(=O)(=O)c3ccccc3)CC2)cc1`, 1.21%; as for `Cc1ccc(C)c2[nH]c(=O)c(C(c3nnnn3CCc3ccccc3)N3CCOCC3)cc12` (stereo not drawn), -59.4%. Consider `CCc1cccc(C)c1NC(=S)NCc1ccccc1`, for which the “hERG current change (%, negative = inhibition) at 10uM” value came to 0.76%. The same measure for `Cn1cnnc1Sc1ccc(C(F)(F)F)cc1[N+](=O)[O-]`: 2.45%; for `NS(=O)(=O)c1ccc(CCNC(=O)c2cc(-c3ccco3)nc3ccccc23)cc1`: -58.3%; for `CCN(C(=O)C1=COCCO1)c1nc2c(C)cccc2s1`: -17.2%. With `O=C(/C=C/c1ccc(S(=O)(=O)N2CCOCC2)cc1)NCc1ccccc1`, the “hERG current change (%, negative = inhibition) at 10uM” value was found to be -4.31%. The same measure for `CN(C)c1ccc(/C=N/NC(=O)c2ccccc2)cc1`: 10.9%.

`C#Cc1ccc(CN2CCN(Cc3ccsc3)C(CCO)C2)cc1` (stereo not drawn): the “hERG current change (%, negative = inhibition) at 10uM” value is -34.6%.

For `Cc1ccccc1-n1ncc(C(C)NC(=O)c2ccccc2)c1C` (stereo not drawn), the “hERG current change (%, negative = inhibition) at 10uM” value was determined as -4.33%. As for `CC(C)[C@H](NC(=O)[C@@H]1Cc2ccccc2CN1)C(=O)Nc1ccc2c(c1)OCCO2`, the figure is -30.2%.

On to `COc1ccc(NC(=O)c2ccc(COc3ccccc3Br)o2)c(OC)c1`, for which the “hERG current change (%, negative = inhibition) at 10uM” value was 10.5%.

Regarding `COc1ccc(C(=O)NC2CCCCCC2)cc1S(=O)(=O)N1CCCc2ccccc21`, the “hERG current change (%, negative = inhibition) at 10uM” value is 11.3%. As for `O=C(Nc1ccccc1)c1ccc(CN2CCC(Cc3ccccc3)CC2)cc1`, the figure is 14.7%; as for `Nc1nonc1C(=O)NCCNc1ccc([N+](=O)[O-])cc1`, -21.9%. As for `CCOc1ccccc1NC(=O)NCc1ccc2c(c1)OCO2`, the figure is 22.4%; as for `CCN(C(=O)COC(=O)C1CCN(S(=O)(=O)c2cccs2)CC1)c1ccccc1`, 22%. As for `O=C(c1cc2ccccc2[nH]1)N(Cc1cccnc1)CC1CCCN(C2CCCCC2)C1` (stereo not drawn), the figure is -73.7%; as for `O=C(NNC(=O)c1ccccn1)c1cccc([N+](=O)[O-])c1`, 8.7%. As to `O=C(NCCn1ccc2ccccc21)c1cccc([N+](=O)[O-])c1`, the “hERG current change (%, negative = inhibition) at 10uM” value was -16.9%. As for `N#Cc1c2c(c(Nc3ccc(O)cc3)n3c1nc1ccccc13)CCC2`, the figure is 5.51%; as for `CCSc1nnc(CNc2ccc(F)cc2)n1CC1CCCO1` (stereo not drawn), -15.1%. `CCOC(=O)c1cc2ccccc2nc1C`: the “hERG current change (%, negative = inhibition) at 10uM” value came out at 5.32%. The same measure for `Cc1ccc(CS(=O)Cc2ccc(C(=O)N3CCN(c4ccccn4)CC3)o2)cc1` (stereo not drawn): -10.1%; for `Cc1ccc(OC(C)C(=O)Nc2cc(C)on2)cc1` (stereo not drawn): 2.53%; for `N#CCC(=O)N1CCN(Cc2ccc3c(c2)OCO3)CC1`: 16.3%.
